Most compounds without a hit are left out; they make up all but 31% or so of the library.
CYP2C9 activ – CYP2C9 (human) activation; P11712; recombinant CYP2C9, luciferin-H conversion, luminescence; stronger effect = higher value; factor 1 = untreated enzyme, 0 = blocked; activation factor at 5 µM; 96,000 tested, 1.4% active; AID 1024;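 active = activation factor of 2 or more for CYP2C9 at a 5 µM dose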
Target sequence (P11712 whole entry, looked up): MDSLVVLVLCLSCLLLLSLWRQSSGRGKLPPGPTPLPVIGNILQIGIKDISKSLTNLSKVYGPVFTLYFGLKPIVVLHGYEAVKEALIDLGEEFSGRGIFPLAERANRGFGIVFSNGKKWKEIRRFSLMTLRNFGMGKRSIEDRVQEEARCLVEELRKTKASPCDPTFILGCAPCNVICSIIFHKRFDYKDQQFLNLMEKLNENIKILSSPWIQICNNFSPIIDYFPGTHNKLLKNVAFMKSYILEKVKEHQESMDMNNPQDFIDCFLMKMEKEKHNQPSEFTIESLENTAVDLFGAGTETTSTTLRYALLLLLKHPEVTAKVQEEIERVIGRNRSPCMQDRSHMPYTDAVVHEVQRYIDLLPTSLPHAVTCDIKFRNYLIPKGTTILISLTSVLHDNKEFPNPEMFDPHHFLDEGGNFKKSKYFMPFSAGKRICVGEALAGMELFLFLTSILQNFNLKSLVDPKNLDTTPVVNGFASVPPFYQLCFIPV
PLAP activator – activates human placental alkaline phosphatase; activation fold at 20 µM; P05187; 96,000 tested, 1.2% active; purified PLAP enzyme, luminescent substrate read-out; stronger effect = higher value; in the data active = activation fold above about 2
CYP2C9 inh – human CYP2C9 inhibition. P11712. CYP2C9 Supersomes, luciferin-H conversion, luminescence. AID 777. inhibition, % at 5 µM. 96,000 tested, 20% active;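 active = blocking of liver enzyme CYP2C9 beyond about 50% at 5 µM, limit read from the data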
CYP2C19 inh – human CYP2C19 inhibition. P33261. CYP2C19 Supersomes, luciferin-H EGE luminescence, 30 min. inhibition, % at 5 µM. 96,000 tested, 21% active;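 active = CYP2C19 inhibition above a set limit at 5 µM in the primary screen, cut at about 50% in these data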
CYP2C19 act – activators of human cytochrome P450 2C19 | P33261 | recombinant CYP2C19, luciferin-H EGE luminescence; stronger effect = higher value; 0 = fully inhibited enzyme, 1 = untreated enzyme | activation factor at 5 µM | 96,000 tested, under 10 active;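 active = activation factor of at least 2 at 5 µM in the primary screen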
Each line names hits and unclear results; the compound was inactive in the other large screens.

COc1ccc(-c2nnc(CSc3nc4ccccc4c(=O)n3C)o2)cc1OC	CYP2C9 inh 86, CYP2C19 inh 80
COc1ccccc1OC1=NS(=O)(=O)c2ccccc21	none
COc1ccc(-n2cnnc2SCc2ncc(-c3ccccc3)o2)cc1	CYP2C19 inh 66
Cc1ccc(NC(=O)CO/N=C(\N)c2nonc2N)cc1	CYP2C19 inh 70
COc1ccc(N(CC(=O)NCC2CCCO2)S(=O)(=O)c2c(C)noc2C)cc1 (stereo unspecified)	none
CCCc1nnc(NC(=O)CCCN2C(=O)c3ccccc3C2=O)s1	none
COC(=O)c1ccc(O)c(Sc2cc(C(=O)OC)ccc2O)c1	CYP2C9 inh 100.0, CYP2C19 inh 87.9
CCN(CC)CC(=O)NCc1cc(-c2ccc(OC)cc2)no1	none
COc1ccc(NC(C)=O)cc1NC(=O)CN1CCN(C(=O)c2ccco2)CC1	none
CCN(C(=O)CCc1nc(-c2ccccc2F)no1)c1cc(OC)ccc1OC	CYP2C9 inh 93.8, CYP2C19 inh 94.1
COc1ccccc1CNc1cc(CSc2ccc(Cl)cc2)nc(C)n1	PLAP activator 2, CYP2C9 inh 94, CYP2C19 inh 91
O=C(Cc1ccccc1)N/N=C\c1ccc(Br)o1	none
Cc1cc(C)n(-c2nc(-c3ccccc3)cs2)n1	none
O=C(C/C=N\OCc1c(Cl)cccc1Cl)Oc1ccc(Cl)cc1Cl	none
CCOC(=O)C1=C(CC)OC(N)=C(C#N)C1c1cccs1 (stereo unspecified)	CYP2C19 inh 53.3
CCOc1cc(/C=N\NC(=O)c2ccc(NC(=O)C(C)(C)C)cc2)ccc1OC(=O)c1ccc(C)cc1	none
O=C(CSc1nc2ccccc2n1-c1ccccc1)NCC1CCCO1 (stereo unspecified)	CYP2C9 inh 71.5, CYP2C19 inh 95.8
COc1ccc(OCCCC(=O)Nc2ccc3c(c2)OCO3)cc1	CYP2C9 inh 68
COC(=O)c1c(CSc2ccc(C)c(C)c2)noc1C(=O)NCc1ccc(OC)cc1	CYP2C9 inh 75.4, CYP2C19 inh 65.0
CCOc1ccc(CSC(=N)N)cc1[N+](=O)[O-]	none
Cc1cc(Cl)c(S(=O)(=O)N2CCSCC2)cc1OCC(N)=O	CYP2C9 activ 3
O=C(CN1C(=O)c2ccccc2S1(=O)=O)NC1CCCCCC1	CYP2C19 inh 65.6
O=S(=O)(NCC1CCCO1)c1cccc(S(=O)(=O)N2CCCC2)c1 (stereo unspecified)	none
Cc1c(-c2ccccc2)nc2ccccc2c1C(=O)Oc1ccc([N+](=O)[O-])cc1	none
CCOc1ccc(-c2cc(CCCC(=O)NCc3ccc(C)cc3)no2)cc1	CYP2C9 inh 53
Cc1ccc2oc(=O)c3cnn(CC(=O)N4CCCc5ccccc54)c3c2c1	CYP2C9 inh 55
Cc1cccc(-c2noc(CCCOc3ccc(Cl)cc3Cl)n2)c1	none
Nn1cc(-c2ccccc2)nc1SCC(=O)N1CCN(S(=O)(=O)c2ccc3ccccc3c2)CC1	none
O=C1c2ccccc2C(O)N1c1cccnc1 (stereo unspecified)	none
CC1CCCCC1NC(=O)c1ccc(S(=O)(=O)N2CCCC2)cc1 (stereo unspecified)	none
Cc1cc(Cl)ccc1Oc1nc(-c2ccc(F)cc2)ccc1C#N	none
CCN(CC(=O)Nc1ccc2c(c1)OCCO2)CC(=O)Nc1cc(C)on1	none
CCN=c1scc(C)n1/N=C/c1ccsc1	CYP2C19 inh 60
O=C(NCc1ccco1)C1CCN(C(=O)c2cc3sccc3n2Cc2ccc(Cl)cc2)CC1	CYP2C9 inh 77.2, CYP2C19 inh 64.7
CCS(=O)(=O)c1ccc2oc(Nc3ccccc3C)nc2c1	CYP2C9 inh 54, CYP2C19 inh 59
COc1cccc(OCC(=O)Nc2ccccc2NC(C)=O)c1	CYP2C19 inh 76
Cc1ccc(C2C(C#N)=C(N)Oc3c2sc2ccccc32)o1 (stereo unspecified)	CYP2C9 inh 81.1, CYP2C19 inh 62.8
O=c1c2c(nc(NCCO)n1CC1CCCCC1)-c1ccccc1CC21CCCC1	CYP2C9 inh 100, CYP2C19 inh 93
